Data: PubChem BioAssay (NCI)
The panel holds about 79,000 compounds, 15% with a hit somewhere; the sample as a whole holds those more often. The source made the active and inactive calls. Cut-off read from the data, not from the text of the source: active = growth inhibition above about 70%; inactive = the rest.

Columns and labels:
[1] = NCI Yeast Anticancer Drug Screen. Data for the rad50 strain (AID 155);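 note: 0% = growth of vehicle-only cultures of the same strain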; conditions: S. cerevisiae rad50 strain growth inhibition, active compounds read high
How it was run: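 Relative growth inhibition (compound vs vehicle) was measured in yeast with a defined repair-gene alteration.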

[2] = NCI Yeast Anticancer Drug Screen. Data for the mec2-1 strain (AID 157); conditions: S. cerevisiae mec2-1 strain, active compounds read high
How it was run: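 Compounds were applied to mec2-1 yeast cells. Their growth was then compared with that of vehicle-treated cultures to give growth inhibition.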

[3] = NCI Yeast Anticancer Drug Screen. Data for the sgs1 mgt1 strain (AID 161);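 note: 0% = growth of cultures given vehicle only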; conditions: S. cerevisiae sgs1 mgt1 strain, active compounds read high
How it was run: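 Yeast cells carrying a defined DNA-repair defect were exposed to test compounds. Growth inhibition was measured relative to vehicle-treated controls.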

[4] = NCI Yeast Anticancer Drug Screen. Data for the cln2 rad14 strain (AID 165);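 note: 0% = growth equal to vehicle treated cultures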; conditions: S. cerevisiae cln2 rad14 strain, active compounds read high
How it was run: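 Strain: cln2 rad14 yeast, altered in cell cycle control and DNA damage repair. Read-out: growth inhibition vs vehicle.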

[5] = NCI Yeast Anticancer Drug Screen. Data for the bub3 strain (AID 167); conditions: S. cerevisiae bub3 mutant strain, active compounds read high
How it was run: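 Screening used yeast with an engineered genetic alteration affecting cell cycle control. Compound-exposed cultures were compared with vehicle cultures, and reduced growth was taken as inhibition.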

[6] = NCI Yeast Anticancer Drug Screen. Data for the mlh1 rad18 strain (AID 175); conditions: S. cerevisiae mlh1 rad18 strain growth inhibition, active compounds read high
How it was run: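 A repair-deficient yeast strain is exposed to test compound, and growth is scored relative to vehicle-treated controls.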

[7] = at 5.0 µM (retest, dose inferred, filed as 0.5)
[8] = at 50.0 µM (retest, dose inferred, filed as 5.0)

Measured: growth inhibition

CC(=O)NC1=C(Sc2ccc([N+](=O)[O-])cc2)C(=O)c2ccccc2C1=O
inactive: [1]; at 50.0 µM 61.4% | [2]; at 50.0 µM 11.1% | [3]; at 50.0 µM 21.9% | [4]; [7] 46% | [4]; [8] 13% | [4]; at 50.0 µM -18.1% | [5]; [8] 5% | [5]; at 50.0 µM 62% | [6]; at 50.0 µM 51.5%
active: [1]; [7] 96% | [1]; [8] 98% | [2]; [7] 98% | [2]; [8] 96% | [3]; [7] 98% | [3]; [8] 99% | [5]; [7] 75% | [6]; [7] 98% | [6]; [8] 99%

Clc1ccc(C2=CCN3CC=C(c4ccc(Cl)cc4)C23)cc1
inactive: [1]; [7] 24% | [1]; [8] 18% | [2]; [7] 1% | [2]; [8] 42% | [3]; [7] 32% | [3]; [8] 46% | [4]; [7] 13% | [4]; [8] 5% | [5]; [7] 17% | [5]; [8] 41% | [6]; [7] 18% | [6]; [8] 39%
active: [1]; at 50.0 µM 99.8% | [2]; at 50.0 µM 99.9% | [3]; at 50.0 µM 100% | [4]; at 50.0 µM 99.6% | [5]; at 50.0 µM 99.8% | [6]; at 50.0 µM 99.8%

Oc1c(Cl)cc(Cl)cc1Br
active: [1]; [8] 83% | [1]; at 50.0 µM 90.2% | [2]; [8] 96% | [2]; at 50.0 µM 97.4% | [3]; [8] 72% | [3]; at 50.0 µM 96.7% | [4]; [8] 91% | [5]; [8] 78% | [5]; at 50.0 µM 84.7% | [6]; [8] 91% | [6]; at 50.0 µM 88.1%
inactive: [1]; [7] -4% | [2]; [7] 5% | [3]; [7] 3% | [4]; [7] 0% | [4]; at 50.0 µM 54.5% | [5]; [7] -7% | [6]; [7] -2%

COc1ccc(C2SC(N)=Nc3c2c(C)nn3C(=O)c2ccccc2O)cc1OC (stereo not given)
active: [1]; [8] 74% | [2]; [8] 81% | [3]; [8] 70% | [3]; at 50.0 µM 75.3% | [5]; at 50.0 µM 74.3% | [6]; [8] 91%
inactive: [1]; [7] -9% | [1]; at 50.0 µM 53.3% | [2]; [7] -15% | [2]; at 50.0 µM 35.2% | [3]; [7] -8% | [4]; [7] -20% | [4]; [8] 24% | [4]; at 50.0 µM -19% | [5]; [7] -19% | [5]; [8] 31% | [6]; [7] 1% | [6]; at 50.0 µM 65.5%

CCCCCCCCCCCCCCCC[N+](C)(C)c1ccccc1
active: [1]; [7] 98% | [1]; [8] 98% | [1]; at 50.0 µM 91.1% | [2]; [7] 98% | [2]; [8] 99% | [2]; at 50.0 µM 90.7% | [3]; [7] 99% | [3]; [8] 99% | [3]; at 50.0 µM 90.4% | [4]; [7] 98% | [4]; [8] 99% | [4]; at 50.0 µM 86.2% | [5]; [7] 99% | [5]; [8] 99% | [5]; at 50.0 µM 92.8% | [6]; [7] 98% | [6]; [8] 98% | [6]; at 50.0 µM 92.2%

CN(C)CCCNc1c2ccccc2nc2cccc([N+](=O)[O-])c12
active: [1]; [7] 93% | [1]; [8] 99% | [1]; at 50.0 µM 89.4% | [2]; [7] 95% | [2]; [8] 99% | [2]; at 50.0 µM 93% | [3]; [7] 95% | [3]; [8] 99% | [3]; at 50.0 µM 92.8% | [4]; [7] 95% | [4]; [8] 99% | [4]; at 50.0 µM 89.2% | [5]; [7] 76% | [5]; [8] 99% | [5]; at 50.0 µM 90.8% | [6]; [7] 90% | [6]; [8] 98% | [6]; at 50.0 µM 89.9%

O=C(Cc1ccccc1)OC(C(=O)c1ccccc1)c1ccccc1 (stereo not given)
active: [1]; [8] 94% | [2]; [8] 95% | [3]; [8] 93% | [4]; [8] 90% | [5]; [8] 92% | [5]; at 50.0 µM 72.2% | [6]; [8] 92%
inactive: [1]; [7] 4% | [1]; at 50.0 µM -15.7% | [2]; [7] 7% | [2]; at 50.0 µM 10.3% | [3]; [7] 3% | [3]; at 50.0 µM -0.1% | [4]; [7] 2% | [4]; at 50.0 µM -12.3% | [5]; [7] 20% | [6]; [7] 4% | [6]; at 50.0 µM -3.1%

O=[N+]([O-])c1c(Br)ncn1Cc1ccccc1
active: [1]; [8] 92% | [2]; [8] 98% | [3]; [8] 90% | [4]; [8] 99% | [5]; [8] 99% | [6]; [8] 94%
inactive: [1]; [7] 26% | [1]; at 50.0 µM 68.8% | [2]; [7] 22% | [2]; at 50.0 µM 8.25% | [3]; [7] 14% | [3]; at 50.0 µM 22.4% | [4]; [7] 21% | [4]; at 50.0 µM 7.5% | [5]; [7] 35% | [5]; at 50.0 µM -4.85% | [6]; [7] 49% | [6]; at 50.0 µM 38.4%

COC(=O)/C=C(\Cl)C(=O)OC
inactive: [1]; [7] 8% | [2]; [7] 16% | [3]; [7] 5% | [4]; [7] 19% | [5]; [7] 19% | [6]; [7] 7%
active: [1]; [8] 84% | [1]; at 50.0 µM 99.3% | [2]; [8] 99% | [2]; at 50.0 µM 99.7% | [3]; [8] 98% | [3]; at 50.0 µM 99.5% | [4]; [8] 99% | [4]; at 50.0 µM 97.5% | [5]; [8] 97% | [5]; at 50.0 µM 99.5% | [6]; [8] 98% | [6]; at 50.0 µM 99.2%

CCN1CC(=O)N(C)C1=S
inactive: [1]; [7] -9% | [1]; [8] 5% | [2]; [7] -6% | [2]; [8] -19% | [3]; [7] 8% | [3]; [8] -11% | [4]; [7] 20% | [4]; [8] 39% | [5]; [7] 12% | [5]; [8] 18% | [6]; [7] -5% | [6]; [8] -41%
active: [1]; at 50.0 µM 84.7% | [2]; at 50.0 µM 71.2% | [3]; at 50.0 µM 89% | [4]; at 50.0 µM 74.9% | [5]; at 50.0 µM 83.8% | [6]; at 50.0 µM 79.5%
